Measurements reported in PubChem BioAssay (Tox21).
Inconclusive results are not listed. A call without a number means that no potency is given here. Active and inactive are the calls of the source. Calls come from the whole dose curve; as a rule, active = well fitted activation curve with a large enough effect in the repeat runs; inconclusive = weak or mixed curves, or effect the other way; inactive = no such curve, though single readings can be large or run the other way.

Experiment: qHTS assay to identify small molecule agonists of the retinoic acid receptor (RAR) signaling pathway (AID 1159553)
Settings: C3RL4 RARE luciferase reporter, agonist, 6 h; series mostly up to 73.3 µM
Outline: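 Agonist activity was scored in C3RL4 cells bearing a retinoic acid response element luciferase construct. Cells were treated with compounds for 6 hr at 37 C, and luciferase signal was measured as luminescence.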
Potency is the fitted concentration of half-maximal effect.

Row | SMILES | Potency | activation
1 | CCOc1ccc2[nH]cc(C(=O)NCc3ccccc3)c(=O)c2n1 | inactive | 
2 | C=Cc1c(C)c2cc3[nH]c(cc4nc(cc5nc(cc1[nH]2)C(C)=C5CCC(=O)O)C(CCC(=O)O)=C4C)c(C)c3C=C | inactive | 
3 | CCCCCOC(=O)COc1cc(N2C(=O)C3=C(CCCC3)C2=O)c(F)cc1Cl | inactive | 
4 | CCN(CCO)CCCC(C)Nc1ccnc2cc(Cl)ccc12 (stereo not drawn) |  | 0.716% [at 8.36 µM] (inactive)
5 | CCc1nn(C2CCCCC2)c2cc(C3(C#N)CCC(C(=O)O)CC3)ccc12 (stereo not drawn) | inactive | 
6 | NC(N)=N/N=C/c1c(Cl)cccc1Cl | inactive | 
7 | CC(C(=O)O)c1ccc(-c2ccccc2)c(F)c1 (stereo not drawn) | inactive | 
8 | O=C(c1ccccc1)c1ccc2n1CCC2C(=O)O (stereo not drawn) | 13.3 µM (active) | 
9 | N[C@H]1C(O)O[C@H](CO)[C@H](O)[C@@H]1O (stereo partly drawn) | inactive | 
10 | CCN1CCC[C@H]1CNC(=O)c1c(OC)ccc(Br)c1OC | inactive | 
11 | O=C(O)c1cccc(N(Cc2cccnc2)c2ccc(OC(F)F)c(OC(F)F)c2)c1 | inactive | 
12 | O=C(c1ccc(O)cc1)c1ccc(O)cc1 | inactive | 
13 | OCC1CC2CC1C1CCC(CO)C21 (stereo not drawn) | inactive | 
14 | CCCCCCCCC(CO)CCCCCC (stereo not drawn) | inactive | 
15 | CC1=CC(=O)/C(=C(/C)O)C(=O)O1 | inactive | 
16 | CCCOc1ccc2nc(NC(=O)OC)[nH]c2c1 | inactive | 
17 | O=C1CCCCCO1 | inactive | 
18 | Oc1ccc2c(c1)OCO2 | inactive | 
